This passage reports Potency and outcome results from PubChem BioAssay (Tox21).

Records with an inconclusive call do not appear. A number with no mark means an inactive call. Calls of active or inactive are those of the source. Unless noted, the call rests on the fitted dose curve; in most records, active means well fitted curve in the direction sought with a large enough effect in the repeat runs; inconclusive means weak or mixed curves; inactive means no such curve, though single readings can be large; an effect the other way counts as inactive or inconclusive.

Experiment [1] in a line: qHTS assay to identify small molecule antagonists of the retinoid acid receptor (RAR) signaling pathway - cell viability counter screen (AID 1159551). Further: nearly all actives have a fitted effect of over 35% in size. In a few lines:
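Seed C3RL4 cells; next day add compound, then retinol to 1 uM final; incubate 6 h at 37 C; add CellTiter-Glo; read luminescence after 30 min at RT.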
A general note: qHTS replaces the single test concentration by a dilution series.

Experiment [2] in a line: qHTS assay to identify small molecule antagonists of the retinoic acid receptor (RAR) signaling pathway (AID 1159552; further: nearly all actives have a fitted effect of over 50% in size; further: potency means the concentration at half of the fitted maximal effect). The method, boiled down: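 Antagonism of retinol-induced RARE reporter activity was measured in C3RL4 cells. Exposure to compounds and 1 uM final retinol lasted 6 hr at 37 C, with luminescence as endpoint.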
Experiment [3] is described as follows: qHTS assay to identify small molecule antagonists of the estrogen related receptor (ERR) signaling pathway from Tox21 library - cell viability counter screen (AID 1224834). Further: nearly all actives have a fitted effect of over 30% in size. Further: potency means the concentration at half of the fitted maximal effect. The method, boiled down:
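CellTiter-Fluor fluorescence measured; ERR cells; 17.5 h compound incubation at 37 C; 30 min reagent step.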

The target of experiment [4] is Luciferin 4-monooxygenase (Photinus pyralis) (UniProt P08659). As to the kind of experiment: qHTS assay to identify small molecule inhibitors of firefly luciferase (AID 1224835). Further: nearly all actives have a fitted effect of over 25% in size. Further: potency means the concentration at half of the fitted maximal effect. In a few lines:
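Inhibition of purified Photinus luciferase is measured by luminescence. Substrate levels (D-luciferin, ATP) sit at their KM values. Each compound is tested in a concentration series.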

The nature of experiment [5]: qHTS assay to identify small molecule antagonists of the constitutive androstane receptor (CAR) signaling pathway - cell viability counter screen (AID 1224837). Further: series mostly up to about 92 µM; nearly all actives have a fitted effect of over 45% in size. The method, boiled down:
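Using CellTiter-Fluor, viability is scored in HepG2 cells stably carrying hCAR and a 2.2kb CYP2B6 reporter after 23 hr compound exposure across 15 concentrations, with CITCO present at 50 nM.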

Experiment [6] concerns the target Nuclear receptor subfamily 1 group I member 3 (Homo sapiens) (UniProt Q14994). The experiment in a line: qHTS assay to identify small molecule antagonists of the constitutive androstane receptor (CAR) signaling pathway (AID 1224838).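 Further: HepG2 cells stably expressing hCAR with CYP2B6 luciferase reporter stimulated by CITCO; nearly all actives have a fitted effect of over 40% in size.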 In a few lines:
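Reporter luminescence was quantified after 24 h exposure of hCAR/CYP2B6-2.2kb double-stable HepG2 cells to compounds at 15 concentrations in the presence of 50 nM CITCO final.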

Experiment [7] has as its target Thyrotropin receptor (Homo sapiens) (UniProt P16473). As to the kind of experiment: qHTS assay to identify small molecule agonists of the thyroid stimulating hormone receptor (TSHR) signaling pathway (AID 1224843; calls by dose curve; further: nearly all actives have a fitted effect of over 45% in size; further: potency means the concentration at half of the fitted maximal effect). The method, boiled down:
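HEK293 cells stably bearing the thyrotropin receptor were plated at 800 cells/well and challenged with compound (30 min, RT). Accumulated cAMP was quantified via cAMP-d2 competing for cryptate-tagged antibody.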

Experiment [8] has as its target Nuclear receptor subfamily 1 group I member 3 (Homo sapiens) (UniProt Q14994). The experiment in a line: qHTS assay to identify small molecule agonists of the constitutive androstane receptor (CAR) signaling pathway (AID 1224839). Further: nearly all actives have a fitted effect of over 15% in size. Further: potency means the concentration at half of the fitted maximal effect. The method, boiled down:
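Readout: firefly luciferase luminescence via ONE-Glo. System: HepG2 double-stable for hCAR and CYP2B6-2.2kb. Conditions: 15-point compound titration, PK11195 at 0.75 uM final, 24 h incubation.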

The nature of experiment [9]: qHTS assay to identify small molecule antagonists of the estrogen related receptor signaling pathway with the pleiotropic PPARgamma coactivator (PGC) from Tox21 10K library - cell viability counter screen (AID 1224840; active means well fitted cell-killing curve with a large enough effect in the repeat runs, not every such curve was filed as active; further: nearly all actives have a fitted effect of over 40% in size). The method, boiled down: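 Here the PGC/ERR cells serve as a cytotoxicity control: they are exposed to compounds for 17.5 hours at 37 C, and live-cell signal is quantified using CellTiter-Fluor fluorescence.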

The nature of experiment [10]: qHTS assay to identify small molecule agonists of the retinoic acid receptor (RAR) signaling pathway (AID 1159553). In a few lines: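 Activation of retinol signaling was monitored via a RARE luciferase reporter in C3RL4 cells. After 6 hr compound treatment at 37 C, detection reagent was added for 30 min at room temperature before luminescence reading.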
A short description of experiment [11]: qHTS assay to identify small molecule agonists of the constitutive androstane receptor (CAR) signaling pathway - cell viability counter screen (AID 1224836). Further: series mostly up to about 92 µM; nearly all actives have a fitted effect of over 45% in size. In a few lines:
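Double-stable HepG2 hepatoma cells (hCAR plus CYP2B6-2.2kb) are treated for 23 h at 37 C with test compounds in 15-point concentration series. PK11195 at 0.75 uM final is co-added. Cell viability is quantified by CellTiter-Fluor.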

The nature of experiment [12]: qHTS assay to identify small molecule antagonists of the estrogen related receptor signaling pathway with the pleiotropic PPARgamma coactivator (PGC) from Tox21 10K library (AID 1224841; call rule not given here; further: series mostly up to about 92 µM; actives are mostly falling curves and most rising ones were filed inactive; nearly all actives have a fitted effect of over 50% in size). In a few lines: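 Each well held 2,000 PGC/ERR cells, pre-incubated six hours (37 C, 5% CO2). Test substances in DMSO were added by pin tool and left for 18 h at 37 C before luciferase detection by One-Glo.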

Experiment [13] is described as follows: qHTS assay to identify small molecule agonists of the estrogen related receptor signaling pathway with the pleiotropic PPARgamma coactivator (PGC) from Tox21 10K library (AID 1224842). Further: nearly all actives have a fitted effect of over 15% in size. Further: potency means the concentration at half of the fitted maximal effect. The method, boiled down:
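Luminescence from One-Glo (30 min, room temperature) measured after PGC/ERR cells had 18 h at 37 C with pinned compound (23 nL in DMSO). Cells had been seeded at 2,000 per well and pre-incubated 6 h.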

A short description of experiment [14]: qHTS assay to identify small molecule antagonists of the estrogen related receptor (ERR) signaling pathway - cell viability counter screen (AID 1224818).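 Further: series mostly up to about 46 µM; viability measured after 17.5 h of compound exposure.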 The method, boiled down: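 In the same ERR cell assay, compound-treated wells (17.5 h, 37 C) were multiplexed with a fluorogenic viability reagent, CellTiter-Fluor, read after 30 min to flag cytotoxic substances.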

Experiment [15] is described as follows: qHTS assay to identify small molecule antagonists of the estrogen related receptor signaling pathway with the pleiotropic PPARgamma coactivator (PGC) cell viability counter screen (AID 1224822; further: series mostly up to about 46 µM). In a few lines: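 Compounds in DMSO, with positive and negative controls, were applied to PGC/ERR cells (2,000/well) and left 17.5 h at 37 C before CellTiter-Fluor detection.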

Sequence of Thyrotropin receptor (Homo sapiens) (P16473 whole entry, looked up): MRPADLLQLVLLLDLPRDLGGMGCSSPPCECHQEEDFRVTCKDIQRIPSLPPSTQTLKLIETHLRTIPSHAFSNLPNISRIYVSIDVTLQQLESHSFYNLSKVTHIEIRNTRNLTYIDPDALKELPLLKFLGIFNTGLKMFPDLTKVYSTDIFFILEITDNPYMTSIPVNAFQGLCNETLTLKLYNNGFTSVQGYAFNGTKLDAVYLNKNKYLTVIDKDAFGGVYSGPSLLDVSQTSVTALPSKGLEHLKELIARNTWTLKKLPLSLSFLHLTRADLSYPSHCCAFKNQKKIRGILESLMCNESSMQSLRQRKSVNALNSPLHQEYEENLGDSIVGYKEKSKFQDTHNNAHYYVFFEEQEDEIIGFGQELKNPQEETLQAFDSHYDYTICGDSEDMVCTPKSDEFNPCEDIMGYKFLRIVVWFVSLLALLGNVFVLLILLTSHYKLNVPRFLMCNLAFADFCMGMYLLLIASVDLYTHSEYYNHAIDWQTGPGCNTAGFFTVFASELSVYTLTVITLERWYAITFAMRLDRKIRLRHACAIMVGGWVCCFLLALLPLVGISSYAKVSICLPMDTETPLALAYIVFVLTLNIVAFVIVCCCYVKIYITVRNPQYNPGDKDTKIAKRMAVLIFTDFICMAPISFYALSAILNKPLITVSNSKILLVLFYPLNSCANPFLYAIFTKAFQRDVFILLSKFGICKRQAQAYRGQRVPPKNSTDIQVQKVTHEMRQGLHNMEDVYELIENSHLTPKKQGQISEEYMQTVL
Sequence of Luciferin 4-monooxygenase (Photinus pyralis) (P08659 whole entry, looked up): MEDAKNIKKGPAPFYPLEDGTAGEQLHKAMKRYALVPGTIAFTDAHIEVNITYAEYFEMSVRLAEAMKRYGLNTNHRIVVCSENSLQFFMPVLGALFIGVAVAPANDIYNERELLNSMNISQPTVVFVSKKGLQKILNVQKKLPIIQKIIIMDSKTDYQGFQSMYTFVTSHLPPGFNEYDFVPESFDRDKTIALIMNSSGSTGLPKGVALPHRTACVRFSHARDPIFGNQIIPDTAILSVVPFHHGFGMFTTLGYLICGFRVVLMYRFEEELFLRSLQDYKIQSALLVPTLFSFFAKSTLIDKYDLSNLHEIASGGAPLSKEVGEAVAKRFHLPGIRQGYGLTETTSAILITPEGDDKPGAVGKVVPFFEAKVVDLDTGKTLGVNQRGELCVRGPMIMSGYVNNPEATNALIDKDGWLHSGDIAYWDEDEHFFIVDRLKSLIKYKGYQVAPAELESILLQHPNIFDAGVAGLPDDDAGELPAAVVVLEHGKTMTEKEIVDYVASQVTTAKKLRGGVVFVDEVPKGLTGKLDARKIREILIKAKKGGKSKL
Sequence of Nuclear receptor subfamily 1 group I member 3 (Homo sapiens) (Q14994 whole entry, looked up): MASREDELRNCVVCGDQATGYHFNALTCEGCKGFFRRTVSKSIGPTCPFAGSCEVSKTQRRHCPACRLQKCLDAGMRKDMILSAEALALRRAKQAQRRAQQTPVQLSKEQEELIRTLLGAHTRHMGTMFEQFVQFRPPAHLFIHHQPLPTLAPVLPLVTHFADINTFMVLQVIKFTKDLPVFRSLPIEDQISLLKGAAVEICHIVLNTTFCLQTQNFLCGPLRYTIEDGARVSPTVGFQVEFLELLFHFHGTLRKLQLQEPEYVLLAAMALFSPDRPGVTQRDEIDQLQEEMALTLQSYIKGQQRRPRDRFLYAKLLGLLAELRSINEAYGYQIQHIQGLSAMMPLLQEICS

For `CCOC(=O)[C@H](CCc1ccccc1)N[C@H]1CCc2ccccc2N(CC(=O)O)C1=O`, the Potency result in [1], in experiment [4], in experiment [5], in experiment [6] and in experiment [7] was “inactive” each time. Besides, the Potency in [2] was 29.8 µM (active); in [3] it was 26.6 µM (active).

`Oc1ccc(Sc2ccc(O)cc2)cc1`: the Potency entry in experiment [1], in [2], in experiment [5], in experiment [6] and in experiment [9] was “inactive” throughout. The Potency in experiment [8] was 57.2 µM (active).

In the case of `CCCCc1cc2ccccc2c(OCCN(C)C)n1`, the Potency entry in experiment [1], in experiment [10], in [3], in experiment [4], in experiment [11] and in [9] was “inactive” in each case. Moreover, the Potency result in experiment [7] is “inactive”.

In the case of `CN(C)CCCOc1nn(Cc2ccccc2)c2ccccc12`, the Potency result in experiment [1], in experiment [4], in [5], in experiment [9], in [12] and in experiment [13] was “inactive” in each case. Further, the Potency result in [7] was “inactive”.

As for `Cc1ccc2c(ccc3ccccc32)c1`, the Potency entry in [1], in experiment [2], in experiment [3], in [11], in [5] and in experiment [6] was “inactive” throughout. In addition, the Potency result in experiment [9] and in [7] was “inactive” in each case. Also, the Potency in [4] is 31.8 µM (active).

With `CCC(C)N(C)C(=O)c1cc2ccccc2c(-c2ccccc2Cl)n1` (stereo not given), the Potency result in [1], in experiment [4], in experiment [11], in experiment [5] and in experiment [9] was “inactive” each time. In addition, the outcome in experiment [14] and in experiment [15] was inactive.

As for `CC(=O)OC/C=C/c1ccccc1`, the Potency entry in experiment [1], in experiment [3], in [11], in [5], in experiment [6] and in experiment [8] was “inactive” throughout. Besides, the Potency entry in experiment [9], in [12], in experiment [13] and in [7] was “inactive” throughout.

With `CCCCOC(=O)/C=C\C(=O)OCCCC`, the Potency entry in [1], in experiment [10], in experiment [3], in [4], in [11] and in [6] was “inactive” in each case. The Potency entry in [8], in experiment [9], in experiment [12], in experiment [13] and in experiment [7] was “inactive” each time.

As for `CN1CCC(=C2c3ccccc3CCc3sccc32)CC1`, the Potency entry in experiment [1], in [4], in experiment [11], in experiment [5], in [6] and in [12] was “inactive” in each case. In addition, the Potency result in experiment [13] and in experiment [7] was “inactive” in each case.

Turning to `COC(=O)CSc1cc(N=c2sc(=O)n3n2CCCC3)c(F)cc1Cl`, the Potency entry in experiment [1], in [3], in [4], in experiment [11], in experiment [8] and in [9] was “inactive” each time.

In the case of `C=CCCCCCC`, the Potency result in [1], in [2], in [3], in [4], in [11] and in experiment [5] was “inactive” each time. The Potency result in experiment [6], in experiment [9], in [12], in [13] and in experiment [7] was “inactive” in each case.

On to `Nc1ccc(C(=O)Nc2ccccc2N)cc1`, for which the Potency result in experiment [1], in [2], in experiment [3], in experiment [11], in experiment [5] and in experiment [9] was “inactive” throughout. For the same compound, the Potency entry in experiment [7] is “inactive”. Moreover, the Potency in experiment [13] was 11.9 µM (active).

For the compound `CCCCCc1ccc(N)cc1`, the Potency entry in [1], in experiment [2], in experiment [10], in [3], in [11] and in experiment [5] was “inactive” throughout. For the same compound, the Potency entry in experiment [6], in experiment [8], in experiment [9] and in experiment [7] was “inactive” in each case.

As for `CC(=O)c1c(C)c([N+](=O)[O-])c(C(C)(C)C)c([N+](=O)[O-])c1C`, the Potency entry in experiment [1], in experiment [2], in experiment [10], in [3], in [11] and in [5] was “inactive” in each case. Also, the Potency result in [9] is “inactive”. In [7], the Potency was 6.11 µM (active).
